Only some compounds are listed: those with a hit (about 1.5% of all), similar ones and a draw of the others.
Coupling enz: coupling enzyme interference in Giardia aldolase counter-screen; activity change, negative = inhibition, % at 58.2 µM, hits read low; coupling enzyme system counterscreen, AmpLite Red fluorescence; 290,000 tested, 0.67% active; in the data active means activity change below about -30%
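Compounds tested against the coupling enzymes alone at 57.5 uM final; readout was AmpLite Red fluorescence (525/598 nm) after 20 min at RT.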
rTrxR1 inhibitor: blocks rat thioredoxin reductase 1 | 390,000 tested, 1% active | AID 588453 | O89049 | Potency, µM (doses to about 114 µM), inactives show at the top dose activity change, negative = inhibition, actives largely listed as inhibitors | recombinant rTrxR1, NADPH fluorescence consumption, selenite substrate; further: potency means the concentration at half of the fitted maximal effect; nearly all actives have a fitted effect of over 65% in size
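Rat TrxR1 (90 nM in the dispensed reagent) was pre-reduced with 400 uM NADPH for 5 min at room temperature, then incubated with compound for 15 min. After 400 uM selenite was added, NADPH fluorescence (Ex 340/Em 450 nm) was followed for 8 min.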
TrxR1 substrate: substrates of rat thioredoxin reductase 1. 390,000 tested, 0.01% active. purified TrxR1 substrate turnover, NADPH consumption readout. Potency, µM (top dose mostly 114 µM), for the others: top-dose activity change, negative = substrate turnover. AID 588456. O89049; further: potency means the concentration at half of the fitted maximal effect; nearly all actives have a fitted effect of over 50% in size
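Rat TrxR1, dispensed at 90 nM, was prereduced with 400 uM NADPH (final) for 5 min at ~22 deg C, then incubated with compound 15 min before 400 uM selenite. A first-read NADPH fluorescence drop versus no-compound background flagged substrates.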
USP1-UAF1 inh: USP1/UAF1 (human) deubiquitinase inhibition. O94782. recombinant USP1/UAF1, Ub-Rhodamine cleavage fluorescence. Potency, µM (doses to about 57.1 µM), inactives show at the top dose activity change, negative = inhibition, usual class: inhibitors. 390,000 tested, 0.23% active. AID 743255; further: potency means the concentration at half of the fitted maximal effect; nearly all actives have a fitted effect of over 60% in size
Target sequence (O94782 whole entry, looked up): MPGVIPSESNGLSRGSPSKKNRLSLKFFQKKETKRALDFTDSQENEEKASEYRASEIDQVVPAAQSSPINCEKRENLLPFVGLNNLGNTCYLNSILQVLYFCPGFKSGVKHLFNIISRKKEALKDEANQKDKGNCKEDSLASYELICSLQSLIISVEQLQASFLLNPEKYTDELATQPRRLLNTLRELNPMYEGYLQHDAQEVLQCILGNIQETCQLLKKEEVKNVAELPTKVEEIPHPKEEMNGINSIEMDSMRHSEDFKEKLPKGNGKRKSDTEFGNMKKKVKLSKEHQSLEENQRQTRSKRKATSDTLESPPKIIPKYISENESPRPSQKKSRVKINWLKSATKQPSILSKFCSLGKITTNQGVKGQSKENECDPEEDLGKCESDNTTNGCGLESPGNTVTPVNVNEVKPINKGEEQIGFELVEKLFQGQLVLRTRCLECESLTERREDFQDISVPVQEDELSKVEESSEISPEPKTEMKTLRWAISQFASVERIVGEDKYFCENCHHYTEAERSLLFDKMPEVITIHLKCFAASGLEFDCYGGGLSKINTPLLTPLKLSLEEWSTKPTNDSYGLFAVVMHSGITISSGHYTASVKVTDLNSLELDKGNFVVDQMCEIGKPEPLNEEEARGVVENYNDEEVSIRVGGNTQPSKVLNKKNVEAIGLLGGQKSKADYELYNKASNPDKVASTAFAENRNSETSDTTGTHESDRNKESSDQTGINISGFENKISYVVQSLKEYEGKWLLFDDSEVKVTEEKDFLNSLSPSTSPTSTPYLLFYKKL
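USP1/UAF1 complex (1 nM) preincubated 15 min at room temperature with compound, then Ub-Rho substrate (150 nM final) added. Kinetic fluorescence at 480/540 nm over 6 reads at 60 s intervals; 50 mM HEPES pH 7.8, 0.5 mM EDTA, 0.1 mg/ml BSA, 1 mM TCEP, 0.01% Tween-20.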
GALK inhibitor: blocks human galactokinase activity; AID 1868; 270,000 tested, 0.007% active; Potency, µM (top dose mostly 57.5 µM), for inactives: at the highest dose activity change, negative = inhibition, actives largely listed as inhibitors; P51570; Purified GALK, Kinase-Glo residual ATP luminescence; further: potency means the concentration at half of the fitted maximal effect
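Galactose (100 uM) and ATP (35 uM) were turned over by 5 nM GALK for 1 h at RT. Kinase-Glo Plus then converted the remaining ATP into a luminescent signal.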
Active calls of the source: *; ? = inconclusive; . = no result given; [ ] = another dose, or the depositor's remark. Unless noted, the call rests on the fitted dose curve; in most records, active means well fitted curve in the direction sought with a large enough effect; inconclusive means small, poorly fitted or top-dose-only effect, or another doubt; inactive means no such curve, though single readings can be large; an effect the other way counts as inactive or inconclusive. On the % scale 0 is the no-effect control and ±100 the full control effect.

SMILES	Coupling enz	rTrxR1 inhibitor	TrxR1 substrate	USP1-UAF1 inh	GALK inhibitor
O=C(CCc1ccccc1)c1c(O)cc(O)cc1O	-2	20µM*	2%	?	-2%
C=CCNC(=O)c1ccc(-c2ccc([N+](=O)[O-])cc2)o1	5	10µM*	-10%[57.1 µM]	-15%	0%
O=S(=O)(c1cnc2ccccc2c1)N1CCN(c2nc(-c3cccs3)nc3ccccc23)CC1	.	11%	0%	.	.
CCNC(=S)Nc1cc(OCC)c(N2CCOCC2)cc1OCC	-7	?	-3%	3%	1%
Cc1sc2ccccc2[n+]1CC(=O)c1ccc(F)cc1	.	20%	7%	.	.
COC(=O)C1=CO[C@@H](C)[C@@H]2CN3CCc4c([nH]c5ccccc45)[C@@H]3C[C@H]12	-31*	.	.	.	.
CC(=O)OC1C=C[C@@H](OC(C)=O)C1 (stereo not given in full)	-1	.	.	.	.
O=C(NCCCO)c1ccc2nc(-c3ccco3)c(-c3ccco3)nc2c1	-29	2.8µM*	-9%	?	-2%
O=C(Nc1ccc2c(c1)nc1n2CCN(C2CCCCC2)C1)NC1CCCCC1	-32*	.	.	.	-3%
CCN1CCOC(=O)C1CC(=O)Nc1cc(Cl)ccc1OC (stereo not given)	.	11µM*	7%	-4%	.
CC(=O)c1cccc(NC(=O)COC(=O)c2ccccc2OCc2cccc(Br)c2)c1	.	12%	10%	.	.
COc1ccc(S(=O)(=O)CCC(=O)NCc2ccc(C)o2)cc1	3	20µM*	-1%[57.1 µM]	-15%	.
Cc1cc(C)nc(CCNC(=O)C2CCC(=O)N(Cc3ccccc3F)C2)n1 (stereo not given)	.	2%	-3%	-6%	6%
COCCN(CC(=O)NC1CCCCC1)C(=O)/C=C/C(=O)c1ccc(OC)cc1O	0	2µM*	9%[57.1 µM]	-15%	1%
COc1ccc(-c2sc(N)nc2-c2ccccc2)cc1	.	1%	2%	.	.
COc1cc(N(C)C)c(OC)cc1/C=C1\C=Cc2ccccc21	.	-16%	-5%	.	.
OC(C[n+]1ccccc1Cl)c1ccccc1 (stereo not given)	.	3%[0.0914 µM]	3%[0.0914 µM]	.	.
Nc1ccc(Oc2ncccn2)cc1	-28	-15%	-7%	7.9µM*	-1%
CN(CCO)c1nc(-c2cccs2)nc2ccccc12	.	-1%	-10%	.	.
COc1ccc(NC(=S)Nc2ccc3nccnc3c2)cc1	-38*	16µM*	-15%	-4%	1%
Cn1cc(/C=C/c2ccnc3ccccc23)c2ccccc21	.	-20%	-7%	.	.
CC(=O)NC1C(O)O[C@H](C(=O)O)[C@@H](O)[C@@H]1O (stereo not given in full)	1	.	.	.	.
Cn1cnnc1Sc1ccc(/C=C/C(=O)c2ccc(O)cc2)cc1[N+](=O)[O-]	0	22µM*	-15%	-14%	-1%
NS(=O)(=O)c1ccc(NC(=O)c2cnn3c2NC(=C2CC2)C=C3C(F)F)cc1	.	-6%	6%	.	.
C[n+]1ccc(/C=C/c2c[nH]c3ccc(F)cc23)cc1	-14	-9%	-14%	28µM*	5%
SMILES	Coupling enz	rTrxR1 inhibitor	TrxR1 substrate	USP1-UAF1 inh	GALK inhibitor
O=C1C(Br)=C(c2ccccc2)C(c2ccccc2)=C1c1ccccc1	.	0.71µM*	-8%	-3%	.
COC(=O)c1cc(-c2ccc(C)o2)nc2ccccc12	-3	32µM*	2%	0%	3%
O=C(O)c1ccc(N/N=C/C2=C(N3CCOCC3)C(=C\c3ccccc3)/CC2)cc1	5	-28%	-6%	?	4%
O=S(=O)(/N=C/c1c(O)ccc2ccccc12)c1cccs1	-50*	.	.	.	0%
CCC(=O)NC(=S)Nc1ccc(NC(=O)c2ccco2)cc1	1	-1%[57.1 µM]	2%[57.1 µM]	-20%	1%
Cc1ccc(S(=O)(=O)N2CCCCC2)cc1C(=O)NCCC1=CCCCC1	.	7%	-1%	-23%	.
CC1CCC(NC(=O)CCS(=O)(=O)c2ccc3c(c2)NC(=O)CS3)CC1 (stereo not given)	.	1%	-1%	-10%	0%
O=[N+]([O-])c1cc(CN2CCCC2)c2cccnc2c1O	-35*	?	-18%	-22%	1%
C=CCN1C(=O)N/C(=C/c2ccc(N3CCOCC3)o2)C1=O	-12	.	.	.	.
O=C(Nc1ccccc1)c1nnsc1S(=O)c1ccc(Cl)cc1 (stereo not given)	-2	1.3µM*	10%[57.1 µM]	-18%	3%
CC(C)(C)c1cc[n+](C2=C([O-])c3ccccc3C(=O)/C2=N\S(=O)(=O)c2ccccc2)cc1	-60*	44%	-7%[57.1 µM]	-9%	4%
OC[C@H]1NC[C@H](O)[C@@H](O)[C@@H]1O	-1	.	.	.	.
COc1ccc(C(=O)NCCCn2ccnc2)cc1	0	13%[57.1 µM]	5%[57.1 µM]	-11%	8%
O=S(=O)(c1ccc(F)cc1)N1CCN(c2nc(-c3cccc(Br)c3)nc3ccccc23)CC1	.	22%	0%	.	.
CCC(=O)Oc1ccc(C/C(=N\O)c2ccc(O)cc2O)o1	-4	10µM*	10%	-6%	-1%
O=C(OCC(=O)C12CC3CC(CC(C3)C1)C2)c1ccc(O)cc1	.	47%	2%	-15%	.
Cc1ccccc1OCC(=O)N/N=C/c1ccc([N+](=O)[O-])o1	4	?	-6%	-6%	0%
O=S(=O)(c1ccccc1)c1nc(-c2ccccc2)oc1N1CCCC1	6	-50%	5%[57.1 µM]	-3%	-2%
C[n+]1c(/C=C/c2ccnc3ccccc23)cc(/C=C/c2ccnc3ccccc23)c2ccccc21	.	?	-12%	.	.
NS(=O)(=O)c1ccc(NC(=S)Nc2ccn(Cc3cccc4ccccc34)n2)cc1	1	13µM*	-1%[57.1 µM]	?	-2%
CCOc1ccc(NC2=CC(=O)C(=O)c3ccccc32)cc1	.	6%[11.4 µM]	5%[11.4 µM]	25µM*	.
CCOc1ccccc1NC(=O)/C=C/C(N)=O	1	25µM*	10%	-3%	-1%
